Assay outcomes (PubChem)
Hits are enriched below; roughly 8.8% of the tested compounds scored in any of these assays.
HTT aggregate – mutant huntingtin aggregation inhibition | PC12 HttQ103-GFP aggregates, Acumen cytometry, 40 h | Potency, µM (series often up to 46.1 µM), for the others: at the top dose activity change, negative = inhibition, most hits filed as inhibitors | hit rate 1.1% among 220,000 | AID 1688; note: % is set by controls: 0 for no effect and ±100 for the full control effect; nearly all actives have a fitted effect of over 60% in size
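Multiplexed with ATP-based cell death, this channel scores GFP aggregates in PC12 cells expressing inducible HTTex1-Q103-GFP. Induction used 100 nM tebufenozide; compounds were tested in concentration series.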
ALDH1A1 inh – inhibitors of human aldehyde dehydrogenase 1A1; P00352; Purified ALDH1A1, NADH fluorescence, propionaldehyde substrate; hit rate 7.3% among 220,000; Potency, µM (highest dose often 75.3 µM), without a hit: at the highest dose activity, negative = inhibition, usual class: inhibitors; active = well fitted inhibition curve with a large enough effect, not every such curve was filed as active; inconclusive = small, poorly fitted or top-dose-only effect, or another doubt; inactive = no such curve, though single readings can be large or run the other way;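 note: plate controls were no enzyme wells and a reference inhibitor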
Target sequence (P00352 whole entry, looked up): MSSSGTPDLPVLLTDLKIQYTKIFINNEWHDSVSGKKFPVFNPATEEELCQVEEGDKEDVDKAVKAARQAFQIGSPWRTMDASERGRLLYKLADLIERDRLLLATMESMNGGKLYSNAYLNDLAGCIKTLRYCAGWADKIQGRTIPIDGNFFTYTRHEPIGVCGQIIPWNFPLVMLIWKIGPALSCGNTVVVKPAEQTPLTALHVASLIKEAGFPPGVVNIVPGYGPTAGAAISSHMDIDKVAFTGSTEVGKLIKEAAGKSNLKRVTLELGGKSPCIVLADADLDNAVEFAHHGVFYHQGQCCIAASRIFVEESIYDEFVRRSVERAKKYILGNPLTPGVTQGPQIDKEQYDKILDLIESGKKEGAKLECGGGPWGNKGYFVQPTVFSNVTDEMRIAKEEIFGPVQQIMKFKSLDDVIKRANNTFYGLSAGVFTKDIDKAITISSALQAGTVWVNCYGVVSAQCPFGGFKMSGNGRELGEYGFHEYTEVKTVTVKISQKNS
HPGD inh – HPGD (human) dehydrogenase inhibition. P15428. purified HPGD, NADH fluorescence kinetic, PGE2 substrate. Potency, µM, inactives show at the highest dose activity change, negative = inhibition, hits mostly inhibitors. hit rate 4.3% among 150,000; active = well fitted inhibition curve with a large enough effect, not every such curve was filed as active; inconclusive = small, poorly fitted or top-dose-only effect, or another doubt; inactive = no such curve, though single readings can be large or run the other way; note: % is set by controls: 0 for no effect and ±100 for the full control effect
Target sequence (P15428 whole entry, looked up): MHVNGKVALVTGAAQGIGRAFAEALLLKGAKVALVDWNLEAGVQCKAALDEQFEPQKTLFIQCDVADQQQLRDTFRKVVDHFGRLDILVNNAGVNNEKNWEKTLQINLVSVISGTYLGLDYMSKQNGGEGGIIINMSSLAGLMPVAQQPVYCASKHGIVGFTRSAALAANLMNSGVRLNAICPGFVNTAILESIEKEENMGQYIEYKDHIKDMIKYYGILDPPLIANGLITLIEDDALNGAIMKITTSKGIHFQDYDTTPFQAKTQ
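20 nM HPGD preincubated 15 min at room temperature with compound in 50 mM Tris-HCl pH 8, 0.01% Tween 20. Started with 1 mM NAD+ and 30 uM prostaglandin E2; NADH fluorescence (360/450 nm) read 5 times over 30-s intervals, last minus first.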
HTT ATP protect – cytoprotection in Huntington HTT-Q103 PC12 cell model; PC12 HTT-Q103 induced, cytoprotection, ATP luminescence, 40 h; Potency, µM (doses to about 56.4 µM), for the others: cytoprotection (ATP increase), usual class: activators; hit rate 0.14% among 230,000; note: % of control where 0% means no effect; nearly all actives have a fitted effect of over 45% in size
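ATP quantification (ATPlite) reports survival of PC12 cells in which tebufenozide, 100 nM final, switches on Htt exon 1 with 103 glutamines linked to GFP; compounds are titrated.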
Lamin A splicing – LMNA splicing modulation | Potency, µM (series often up to 46.1 µM), for the others: at the highest dose ratio change, negative = inhibition, actives largely listed as inhibitors | AID 1487 | HeLa LMNA splicing GFP/RFP minigene ratio, 48 h | hit rate 0.01% among 200,000; active = well fitted inhibition curve with a large enough effect in the signal ratio, with a control signal flat, not every such curve was filed as active; inconclusive = small, poorly fitted or top-dose-only effect, or effect the other way, or a change in a side signal; the % refers to the signal ratio; note: % is set by controls: 0 for no effect and ±100 for the full control effect
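S3 HeLa cells stably expressing lamin A-EGFP splicing minigene plus DsRed2, 600 cells/well, 48 h compound exposure at 37C. Laser-scanning cytometry; analysed as GFP (500-530 nm)/RFP (575-640 nm) total intensity ratio; 0.5% DMSO vehicle.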
Starred values were filed as active, the others as inactive; ? = inconclusive; / = not tested or not shown; ! = repeats disagree; [ ] = another dose, or the depositor's remark. Unless noted, calls come from the whole dose curve; as a rule, active = well fitted curve in the direction sought with a large enough effect; inconclusive = small, poorly fitted or top-dose-only effect, or another doubt; inactive = no such curve, though single readings can be large; an effect the other way counts as inactive or inconclusive. Potency is the fitted concentration of half-maximal effect.

SMILES	HTT aggregate	ALDH1A1 inh	HPGD inh	HTT ATP protect	Lamin A splicing
O=S(=O)(NC(=S)NC1CCCCC1)c1ccccc1	18%	22µM*	/	9%[10 µM]	/
COc1ccc(C)cc1-n1nnnc1SCC(=O)Nc1cccnc1Cl	11%	?	-4%	23%[10 µM]	?
CC1CCN(C(c2ccc(N(C)C)cc2)c2nnnn2C(C)(C)C)CC1 (stereo unspecified)	-2%	?	-29%	-4%[10 µM]	10%
CN(CCO)c1cc(Sc2nc3ccccc3s2)c2nonc2c1[N+](=O)[O-]	5%	25µM*	?	-73%	?
CC(CC(=O)O)(CC(=O)O)C(=O)O	/	3%[13.5 µM]	-1%	-3%[10 µM]	/
COC(=O)c1[nH]nc2c1C(=O)N(Cc1ccccc1)C2=O	1%	?	10µM*	6%	?
O=C(c1c[nH]c(C(=O)C(Cl)(Cl)Cl)c1)c1ccc(F)cc1Cl	17%	1µM*	/	4%[10 µM]	?
CCN1C(=O)c2cccc3c(S(=O)(=O)NCCCN4CCOCC4)ccc1c23	-10%	?	-20%	-1%	-1%
Cc1ccc(-c2csc(/C(C#N)=C(\O)CCl)n2)cc1	-14%	?	/	-25%	/
CCc1c(C)sc2nc(C(C)C)nc(SCC(=O)N3CCc4ccccc4C3)c12	3.5µM*	-8%	-19%	-3%[10 µM]	-8%
CC1CC(C)CN(C(=O)c2ccc(NC(=O)c3ccc(=O)[nH]c3)cc2)C1 (stereo unspecified)	9%	-6%	7.9µM*	/	2%
COc1ccc(OC2C=CC(C#Cc3ccccc3)OC2CO)cc1 (stereo unspecified)	/	?	/	-1%[10 µM]	/
COc1ccc(/C=C/C(=O)c2ccccc2)cc1COc1ccc(F)cc1	-5%	1%	-15%	-10%	13%
CCOCCc1nn2c(=O)cc(COC(=O)c3ccc(NC(=O)c4ccc(F)cc4)cc3)nc2s1	/	/	/	/	7%[46 µM]
CCN1C(=O)C(CC(=O)Nc2ccc(OC)cc2)N(Cc2ccc3c(c2)OCO3)C1=S (stereo unspecified)	16%	?	-15%	7%[10 µM]	-12%
Cc1ccccc1N1CCN(c2ccc(NC(=O)C3CCCCC3C(=O)O)cc2)CC1 (stereo unspecified)	16%	?	-3%	/	?
CCOc1ccc(NC(=S)N2CCCN(Cc3cc(C)ccc3C)C2)cc1	28µM*	1%	/	-46%	?
O=C(CSc1nnnn1-c1cccnc1)Nc1ccc(OCc2ccccc2)cc1	-16%	4µM*	-12%	-35%	2%
N=c1ccn(Cc2ccc(Cl)c(Cl)c2)cc1	2µM*	5%	-5%	-93%[0.074 µM]	?
Oc1ccccc1C(Sc1nc2ccccc2s1)Sc1nc2ccccc2s1	/	0.71µM*	4µM*	-5%[10 µM]	/
COc1cc(C)c(NC(=S)Nc2cccc(Cl)c2)cc1OC	-4%	?	-5%	29%[10 µM]	-13%
COc1ccc(S(=O)(=O)Cc2ccc(C(=O)N3CCN(c4cc(Cl)ccc4C)CC3)o2)cc1	18µM*	-1%	-7%	27%	-8%
COc1ccc(-c2csc(NC(=S)NC(=O)c3ccco3)n2)cc1	6%	7%	/	-42%	/
CCCCCCCCCCCCCCCCOC[C@H](COP(=O)([O-])OCC[N+](C)(C)C)OC(=O)NC	/	-1%	-7%	-7%	/
S=c1[nH]c2ccc(Cl)cc2s1	12%[9.22 µM]	1.3µM*	/	-18%[10 µM]	14%[46 µM]
SMILES	HTT aggregate	ALDH1A1 inh	HPGD inh	HTT ATP protect	Lamin A splicing
CC1(C)CC(=O)C(C(N)=NC(=O)c2ccc([N+](=O)[O-])cc2)=C(O)C1	-8%	8%	/	-33%	/
COc1ccc(/C=C(\C#N)C(=O)N2CCOCC2)cc1Br	-15%	?	16µM*	-6%	3%
CC1CCN(CC(=O)NCCc2ccc(F)cc2)CC1	22%[9.22 µM]	?	/	5%[10 µM]	/
COC(=O)C1=C(C)N(C)C(=S)NC1c1c(OC)ccc2ccccc12 (stereo unspecified)	-17%	4%	/	10%[10 µM]	/
Cc1ccc(-c2cc(-c3ccccc3)[nH]c(=S)c2C#N)cc1	18%	?	-11%	34%[10 µM]	-4%
O=C(CN(CC1CCCO1)C(=O)CNS(=O)(=O)c1ccccc1)NCc1ccco1 (stereo unspecified)	9%[9.22 µM]	8%	/	14%[10 µM]	/
Brc1ccc(OCc2ccccc2)c(CNCc2ccncc2)c1	?	2µM*	-6%	-48%	-2%[0.0737 µM]
Cc1cc(=O)[nH]c2nnc(SCc3ccccc3F)n12	/	/	/	/	6%[46 µM]
C=CCOc1ccccc1CNc1cccc(F)c1	11%	-4%	-2%	-17%[10 µM]	-3%
COc1cc(C(=O)N/N=C(\C)Cc2ccccc2)cc(OC)c1OC	5%	20µM*	-1%	-13%[10 µM]	?
CCc1ccccc1NS(=O)(=O)c1ccc2[nH]cc(C(=O)NC3CCCC3)c(=O)c2c1	-25%	20µM*	-28%	/	?
CC1(C)CC(=O)c2sc(NC(=O)CN3CCCCC3)nc2C1	9%	20µM*	-20%	2%	23%
CCC(CC)C1C(C#N)=C(N)Oc2n[nH]c(C)c21 (stereo unspecified)	-12%	-1%	-3%	-21%	-10%
CCOC(=O)C1C(=O)NC(SCC(=O)OC)=C(C#N)C1c1ccccc1OCC (stereo unspecified)	-3%	14%	-8%	-3%	-1%
O=[N+]([O-])c1ccc(NCCCNS(=O)(=O)c2ccccc2)cc1	7%[9.22 µM]	18µM*	/	-58%	7%[46 µM]
O=C1NC(=O)C(c2ccccc2[N+](=O)[O-])=C1Nc1ccc(O)c(Cl)c1	/	28µM*!	-14%	13µM*!	?
O=c1nc2n(c3sc4c(c13)CCCC4)C(CBr)CS2 (stereo unspecified)	14%	13µM*	?	15%	?
CC1(C)CCC[C@@](C)([C@H]2CC[C@]3(C)[C@@H]2[C@H](O)C[C@@H]2[C@@]4(C)CC[C@H](O)C(C)(C)[C@@H]4[C@@H](O)C[C@]23C)O1	/	2%	-5%	-48%	/
CN(C)c1ncc2nc(-c3cc(F)cc(F)c3)c(=O)n(Cc3cccs3)c2n1	/	?	?	-47%	/
O=C1CC(N2CCC(c3nc4ccccc4[nH]3)CC2)C(=O)N1c1ccccc1F (stereo unspecified)	9%	10µM*	/	-16%	-11%[46 µM]
Cc1ccc2c(=O)cc(CSCC(=O)Nc3nnc(C)s3)[nH]c2c1	/	/	/	/	5%[46 µM]
COCCCNS(=O)(=O)c1ccc(OC)c(Cl)c1Cl	3%	10µM*	-9%	12%	-3%
CCCCSCCCNC(=O)c1cc(-c2cccnc2)nc2ccc(S(=O)(=O)N3CCC(C)CC3)cc12	/	/	/	/	7%[46 µM]
CC1=CCC(C(C)(C)O)CC1 (stereo unspecified)	28%	/	/	-87%	?
CC(C)CC(=O)N1CCN(c2ccc([N+](=O)[O-])cc2Cl)CC1	10%	32µM*	-11%	29%[10 µM]	?
Cc1cc(C(=O)c2ccccc2)c(NC(=O)CCl)s1	?	2.5µM*	?	5%[10 µM]	?
COc1ccccc1-c1nccc(NCc2cccs2)n1	/	?	/	4%	?
COn1c2c(c3c4nonc4ccc31)CCCC2	?	?	?	4%	10%
